Source: PubChem BioAssay
AddAB inh: less growth of phage-infected E. coli with AddAB; 330,000 tested, 0.29% active; inhibition, % at 11.9 µM; AID 435030; E. coli expressing H. pylori AddAB, absorbance growth; in the data active means inhibition above about 12%;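 further: 0% = vehicle wells of infected cells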
E coli growth-1: inhibitors of Escherichia coli growth; 330,000 tested, 0.21% active; OD600, 23 h; hits give low values; AID 1053175; OD600 absorbance (test concentration not listed);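 active means OD600 absorbance below the run mean of sample wells minus 3.6 SD, in any replicate, cut at about 0.56 in these data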
E coli growth-2: bacterial growth inhibition, counter-screen for AddAB inhibitors | E. coli V3065 growth, OD600 absorbance, 18 h | inhibition, % at 11.9 µM | 330,000 tested, 0.27% active | AID 449728;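 active means inhibition above the campaign's mean inhibition across all tested compounds plus 3 SD, cut at about 9.9% in these data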;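 further: uninfected addAB+ strain grown without phage in ampicillin broth; 0% = DMSO wells and 100% = ciprofloxacin 0.95 µg/ml wells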
Tat export inh: blocks Tat-dependent protein export in E. coli. E. coli MC4100 TorA-mCherry Tat export, fluorescence. 340,000 tested, 0.036% active. inhibition, % at 10 µM. AID 488895;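 active means mean replicate inhibition at least 50% and at least half of replicates individually reaching 50%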;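 further: exported cargo escapes ClpAP degradation while cytoplasmic cargo is degraded and loses fluorescence; 0% = median of neutral control wells and 100% = median of NaSCN control wells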
phage Ecoli inh: E. coli growth loss with phage present; growth absorbance; inhibition, % at 11.9 µM; 360,000 tested, 0.26% active; AID 651602; in the data active means inhibition above about 11%
An asterisk follows results filed as active; nt = no result given. Sampled rows, rich in hits. Any-hit rate of the full collection: about 0.5%.

SMILES | AddAB inh | E coli growth-1 | E coli growth-2 | Tat export inh | phage Ecoli inh
COc1ccc(NC(=O)c2nc[nH]c2C(=O)NC(C)c2ccccc2)cc1 (configuration not stated) | nt | 0.69 | nt | nt | nt
COc1ccccc1OCC(=O)NN=CC=Cc1ccc([N+](=O)[O-])o1 | nt | 0.36* | nt | nt | nt
CC(C)Cc1nnc(NC(=O)CCN2C(=O)c3ccccc3C2=O)s1 | 68* | 0.72 | 27* | -5 | 1
Cc1csc(N=Cc2ccc([N+](=O)[O-])o2)n1 | nt | nt | nt | nt | 12*
COc1ccc2nc(NC(=O)c3ccc([N+](=O)[O-])o3)sc2c1 | 11 | 0.48* | 8 | -13 | 7
CCc1ncc(C)nc1CC | 5 | 0.77 | -2 | 55* | 1
CCCCCCCCN1C(CC(=O)O)c2cc(C(F)(F)F)ccc2S1(=O)=O (configuration not stated) | nt | 0.65 | nt | nt | nt
Cc1sc2cc3c(c(C(=O)c4ccccc4)[n+]2c1C)-c1cccc2cccc-3c12 | 6 | 0.56 | 0 | nt | 3
Nc1ccccc1SCc1cn2cccnc2n1 | 3 | 0.73 | 1 | 0 | 3
NCC12CC3CC(C1)CC(c1ccc(Cl)cc1)(C3)C2 | 2 | 0.51* | 1 | 16 | 3
O=C(Nc1cccc(Cl)c1)Nc1ccc2c(c1)OCO2 | 5 | 0.53* | 6 | 5 | 7
CCCC(=O)NC(c1ccc(N(C)C)cc1)c1c(O)ccc2ccccc12 (configuration not stated) | -3 | 0.67 | -3 | 1 | 4
CCn1cc(C(=O)O)c(=O)c2cc(F)c(NN=Cc3ccccc3[N+](=O)[O-])cc21 | nt | 0.7 | nt | nt | nt
Cn1cnc([N+](=O)[O-])c1Sc1ncnc2nc[nH]c12 | 2 | 0.7 | 1 | -2 | 2
O=[N+]([O-])c1ccc(C=NNC(=S)Nc2ccccc2F)o1 | nt | 0.67 | nt | nt | nt
COc1ccc(/C=C/C(O)=C(\C#N)c2nnc(N3CCOCC3)n2-c2ccccc2)cc1OC | 1 | 0.43* | -1 | -7 | 0
Nc1ccccc1SCc1cn2ccccc2n1 | 5 | 0.62 | 4 | 75* | 5
C[n+]1ccccc1/C=C1\Sc2ccccc2N1CCO | 3 | 0.66 | 0 | -3 | 2
Cc1nc(N)nc(N)c1CCCc1ccc(Cl)c(Cl)c1 | 5 | 0.41* | 4 | -16 | 4
c1ccc(CNc2nc(N3CCN(Cc4ccccc4)CC3)nc3ccccc23)cc1 | 2 | 0.48* | 1 | nt | 3
CNCC(Cc1ccccc1)NCC(Cc1cccc2ccccc12)NCCc1ccc(C)cc1 (configuration not stated) | nt | 0.048* | nt | nt | nt
COc1cc2c(cc1OC)CN(C(=S)Nc1ccccc1Cl)CC2 | 0 | 0.43* | -4 | 8 | 2
O=C(Nc1ccc([N+](=O)[O-])cc1)Nc1ccc(Cl)cc1F | 7 | 0.65 | 9.8* | -3 | 11
CC(=N/N=C1/NC(=O)C(CC(=O)Nc2ccccc2F)S1)C1CCCCC1 (configuration not stated) | nt | 0.63 | nt | nt | nt
COc1ccc(C(=O)NC(=S)NNC(=O)c2ccco2)cc1 | 0 | 0.64 | -4 | -1 | -5
SMILES | AddAB inh | E coli growth-1 | E coli growth-2 | Tat export inh | phage Ecoli inh
O=C(Nc1cccnc1)Nc1ccc(F)c(Cl)c1 | 2 | 0.54* | 0 | -9 | 7
CC(=O)O[C@]1(C(C)=O)CCC2C3CC(C)C4=CC(=O)CC[C@]4(C)C3CC[C@@]21C (some centres not stated) | nt | 0.64 | nt | nt | nt
C#CCOCCOCCOCCNc1nc(N2CCOCC2)nc(N2CCN(C(=O)C(CCCCN)n3cc(CN)nn3)CC2)n1 (configuration not stated) | nt | 0.65 | nt | nt | nt
O=C(NN=C/C(Br)=C/c1ccccc1)c1ccncc1 | nt | 0.46* | nt | nt | nt
CCc1ncc(C)[nH]1 | 0 | nt | -1 | nt | 2
Cc1ccc(Nc2nc(NCc3ccco3)c3ccccc3n2)cc1 | 0 | 0.41* | 4 | -64 | 4
CN(C)C1CCN(Cc2cc(COCc3ccccc3)c3cccnc3c2O)C1 (configuration not stated) | 8 | nt | 10* | 10 | nt
CC(C)(C)C1C=C(C(=O)NC2CC2)OC(OCc2ccc(CO)cc2)C1 (configuration not stated) | nt | 0.69 | nt | nt | nt
CCN1/C(=C/c2ccc3cc(C)ccc3[n+]2CC)Sc2cc(C)ccc21 | nt | 0.35* | nt | -4 | 8
Fc1ccc2[nH]c3c(NCc4ccccc4)ncnc3c2c1 | 5 | 0.45* | 7 | -2 | 9
COC1OC2O[C@@]3(C)CCC4C(C)CCC(C1C)[C@@]24OO3 (some centres not stated) | nt | 0.36* | nt | nt | nt
O=C(Nc1ccccc1)Nc1ccc2nnsc2c1 | 8 | 0.4* | 6 | -5 | 9
N#CCC(=O)NN=Cc1cn(Cc2ccc3ccccc3c2)c2ccccc12 | nt | 0.72 | nt | nt | nt
CCOC1OC(C(=O)NC2CC2)=CC(c2coc3ccccc3c2=O)C1CCCO (configuration not stated) | nt | 0.71 | nt | nt | nt
O=C(Nc1ccncc1)Nc1ccc(Cl)cc1 | -1 | 0.52* | 1 | 9 | 7
Cc1ccnc(NC(=O)c2ccc([N+](=O)[O-])s2)c1 | 14* | 0.6 | 10 | -8 | 7
CC(=O)Nc1ccc(C(C)=NNC(=O)C2CC2c2ccccc2)cc1 (configuration not stated) | nt | 0.65 | nt | nt | nt
CC(C)(C)N1C(=O)C2C(c3ccc(Br)cc3)N3C(=O)N(c4cccc(Br)c4)C(=O)[C@@]3(Cc3ccccc3)C2C1=O (some centres not stated) | nt | 0.73 | nt | nt | nt
COc1cccc(C=NNc2ccc([N+](=O)[O-])cn2)c1O | nt | 0.41* | nt | nt | nt
CCc1ccc(Nc2n[n+](-c3ccccc3)c(-c3c(Cl)cccc3Cl)s2)cc1 | 8 | 0.47* | 8 | 13 | 4
CCOC(=O)c1ccc(S(=O)(=O)NCCN(CC)CC)cc1 | 0 | 0.44* | 1 | -7 | 3
Cn1cc(S(=O)(=O)N2CCOCC2)cc1C(=O)Nc1ccc(Cl)cc1 | 1 | 0.72 | 0 | -1 | 2
CCC(=O)NNC(=S)NC(=O)c1ccc(C)cc1 | -9 | 0.5* | -6 | -7 | -5
C#CCOCCOCCOCCNc1nc(N2CCOCC2)nc(N2CCN(C(=O)C(C(C)CC)n3cc(C(N)CO)nn3)CC2)n1 (configuration not stated) | nt | 0.65 | nt | nt | nt
CC(C)CNC(=S)NC(=O)c1csc([N+](=O)[O-])c1 | 4 | 0.57 | -1 | -15 | 1
SMILES | AddAB inh | E coli growth-1 | E coli growth-2 | Tat export inh | phage Ecoli inh
O=[N+]([O-])c1ccc(-[n+]2ccc3ccccc3c2)c([N+](=O)[O-])c1 | 5 | 0.45* | 2 | -1 | 3
CCCS(=O)(=O)N1CCCC(C(=O)NCCCN2CCCC2=O)C1 (configuration not stated) | 15* | 0.68 | 11* | 4 | 0
CCC(C(=O)NC1C(=O)N2C(C(=O)O)=C(CSc3nnc(C)s3)CSC12)c1ccccc1 (configuration not stated) | 0 | 0.63 | 0 | -3 | 4
NCCCCC1CNC(=O)C(=O)N1CCc1cccc(F)c1 (configuration not stated) | nt | 0.67 | nt | nt | nt
CC1c2cccc(O)c2C(=O)C2C(=O)C3(O)C(=O)C(C(N)=O)C(=O)C(N(C)C)C3C(O)C21 (configuration not stated) | nt | 0.068* | nt | nt | nt
CC1CCC(=O)N(CCSc2ccc(Br)cc2)CC1 (configuration not stated) | nt | 0.68 | nt | nt | nt
CC[C@H]1OC(=O)C[C@@H](O)[C@H](C)[C@@H](O[C@@H]2O[C@H](C)C[C@H](N(C)C)[C@H]2O)[C@@H](CC=O)C[C@@H](C)C(=O)C=C[C@]2(C)O[C@H]2[C@@H]1C | 99* | nt | 100* | nt | nt
